In article PMC7155171, “Probing the Open Global Health Chemical Diversity Library for Multistage-Active Starting Points for Next-Generation Antimalarials” (ACS Infectious Diseases, 2020):
Where two headings read alike, the source gives them in different places. Over roughly 68,000 compounds, “% viability” has its median near 1.1; the lowest 2% begin near 0.96. Only a selection was taken, and the lowest values are over-represented in it overall. The numbers are fractions of the control, whatever unit the source prints.

Tested on: P. falciparum (NF54) stage V gametocytes
Parameters: Mature stage V gametocyte viability, MitoTracker Red CMXRos high-content imaging
Conditions: primary screen, n=2, fraction of DMSO control, 72 h, 2 µM, inhibitor

SMILES | % viability | % viability (Stg V Gam primary screen: Inhibition % (2uM) (n=2))
CCC(=O)Nc1[nH]nc2c1c(C)nn2Cc1cccc(OC)c1 [DDD01063148] | 1.182% | 
Cn1cc(C(=O)N2CCCC(c3cc(=O)n(C)[nH]3)C2)cn1 (centres unmarked) [DDD01060486] | 1.105% | 
CCc1cc(=O)n2nc(C3CCN(C(=O)c4ccccn4)CC3)cc2[nH]1 [DDD01057364] | 1.067% | 
CCCn1ncc(-c2nc3c[nH]n(CC)c-3n2)c1C [DDD01252709] | 1.088% | 
Cc1ccc(S(=O)(=O)Cc2noc([C@@H]3C[C@@H](O)CN3C(C)C)n2)cc1 [DDD01025534] | 1.063% | 
Fc1cccc(C2=NN=CC2=C2NC(CN3CCOCC3)=NO2)c1 [DDD01244908] | 1.1236% | 
Cc1[nH]n(Cc2ccc(F)cc2)c2nnc(N)c1-2 [DDD01012470] | 1.161% | 
COc1cc2c(cc1-c1nc3c[nH]n(C(C)C4CC4)c-3n1)OCO2 (centres unmarked) [DDD01244142] | 1.215% | 
CCc1c(C)nn2c(=O)cc(C3CCN(C(=O)c4cnn(C)c4)C3)[nH]c12 (centres unmarked) [DDD01056908] | 1.149% | 
Cc1nnsc1C(=O)N1CCCCC1c1cc2[nH]c(C)c(C)c(=O)n2n1 (centres unmarked) [DDD01059036] | 1.123% | 
CCc1ccc(NC(=O)Nc2c(O)c3ccccc3oc2=O)cc1 [DDD01037337] | 1.219% | 
Cc1ncsc1C(=O)N1CCCCC1c1cc2[nH]c(C)c(C)c(=O)n2n1 (centres unmarked) [DDD01059037] | 1.19% | 
Cc1[nH]c2cc(C3CCN(Cc4ccccc4F)C3)nn2c(=O)c1C (centres unmarked) [DDD01060615] | 0.9944% | 
CCc1c(C)[nH]c2cc(C3CCN(Cc4ccccc4F)C3)nn2c1=O (centres unmarked) [DDD01270117] | 0.9474% | 
Cc1nc(O)cc(CCNC(=O)CC[C@@H]2CCCN3CCCC[C@H]23)n1 [DDD01256003] | 1.201% | 
Cc1[nH]n(-c2ccc(F)cc2)c2nnc(N)c1-2 [DDD01065623] | 1.104% | 
Cc1nsc(N2CCCN(CC(=O)N(C)C3CC3)CC2)n1 [DDD01066804] | 1.153% | 
Cc1[nH]n(-c2ccccc2)c2nc(C(C)(C)CN3CCN(C)CC3)nc1-2 [DDD01252143] | 1.131% | 
Cc1[nH]c2cc(C3CCN(Cc4cccc(F)c4F)C3)nn2c(=O)c1C (centres unmarked) [DDD01270135] | 0.8996% | 
Cc1ncc(CN2CCc3c([nH]c4cc(C5CC5)nn4c3=O)C2)n1C [DDD01058398] | 1.038% | 
COc1cc2c(cc1-c1nc3c[nH]n(C(C)C(C)C)c-3n1)OCO2 (centres unmarked) [DDD01255421] | 1.199% | 
Cc1ccc(CN2CCc3c([nH]c4cc(C5CC5)nn4c3=O)C2)s1 [DDD01058491] | 1.123% | 
COCCC(=O)N1CCC(c2cc(=O)n(C)[nH]2)C1 (centres unmarked) [DDD01060470] | 1.179% | 
Cc1[nH]n(C2CCCCC2)c2nc(C(C)(C)CN3CCOCC3)nc1-2 [DDD01254749] | 1.099% | 
CCc1cc(=O)n2nc(C3CCCN3C(=O)c3ccccn3)cc2[nH]1 (centres unmarked) [DDD01057178] | 1.278% | 
CCc1cc(=O)n2nc(C3CCN(C(=O)c4cccnc4)CC3)cc2[nH]1 [DDD01057176] | 1.192% | 
Cc1nc(N2CCCC2)ncc1-c1cc(=O)n2ncnc2[nH]1 [DDD01038581] | 1.014% | 

SMILES | % viability | % viability (Stg V Gam primary screen: Inhibition % (2uM) (n=2))
COc1cccc(CN(C)CC2=Nc3ccccc3S(=O)(=O)N2)c1 [DDD01073248] |  | 1.218%
CCn1[nH]cc2nc(-c3cc4c(cc3OC)OCO4)nc1-2 [DDD01244413] | 1.126% | 
CCc1c(C)[nH]c2cc(C3CCN(CCc4ccccc4)C3)nn2c1=O (centres unmarked) [DDD01060567] | 1.041% | 
CCc1nn(C)c(N)c1-c1ccc2c(c1)OCO2 [DDD01074639] | 1.278% | 
Cn1nc(C2CC2)c(-c2ccc3c(c2)OCO3)c1N [DDD01074640] | 1.305% | 
COc1ccc(-c2c(C(C)C)nn3c(N)c(C#N)nnc23)cc1 [DDD01035184] | 0.9469% | 
COc1ccc(F)cc1-c1nc2c(C3CC3)[nH]n(C)c-2n1 [DDD01250494] | 1.074% | 
COc1cc(F)ccc1-c1nc2c(C3CC3)[nH]n(C)c-2n1 [DDD01248843] | 1.111% | 
CC(=O)N1CCCN(C(=O)CCOc2ccc(C(C)C)cc2)CC1 [DDD01298039] | 0.9627% | 
Cn1ccc(C(=O)N2CCCC(c3cc(=O)n(C)[nH]3)C2)n1 (centres unmarked) [DDD01060541] | 0.9912% | 
CSc1cccc(NC(=O)Nc2c(O)c3ccccc3oc2=O)c1 [DDD01037688] | 1.182% | 
CCc1c(C)nn2c(=O)cc(C3CCN(C(=O)c4ccn(C)n4)C3)[nH]c12 (centres unmarked) [DDD01056907] | 1.06% | 
CN(Cc1ccc(F)c(F)c1)C(=O)CCC1=NC(=C2N=CN=N2)NO1 [DDD01062114] | 1.185% | 
Cc1[nH]n(C2CCS(=O)(=O)C2)c(=O)c1Cc1ccc(Br)cc1 (centres unmarked) [DDD01026979] | 1.197% | 
Cc1[nH]n(C2CCS(=O)(=O)C2)c(=O)c1CCc1ccccc1 (centres unmarked) [DDD01026977] | 1.342% | 
Cc1[nH]n(C2CCS(=O)(=O)C2)c(=O)c1Cc1ccccc1 (centres unmarked) [DDD01026976] | 1.15% | 
COc1cccc(F)c1-c1nc2c(C3CC3)[nH]n(C)c-2n1 [DDD01246655] | 1.144% | 
Clc1cccc(-c2cccc(N3CCC(NC4CCOCC4)CC3)c2)c1 [DDD01252000] | 1.106% | 
Cc1cccc(C2N3CCC4(CC3)c3[nH]c5ccccc5c3CCN24)n1 (centres unmarked) [DDD01058402] | 1.009% | 
CC(NC(=O)CCC1=NC(=C2N=CN=N2)NO1)c1ccc(F)cc1F (centres unmarked) [DDD01068293] | 1.218% | 
Cc1cc(=O)n2nc(C3CCN(C(=O)c4ccccn4)CC3)cc2[nH]1 [DDD01057174] | 1.036% | 
CCc1c(C)[nH]c2cc(C3CCN(Cc4cccnc4)C3)nn2c1=O (centres unmarked) [DDD01060570] | 1.145% | 
CCC(CO)N(Cc1cccnc1)C(=O)c1ccc(C(F)(F)F)nc1O (centres unmarked) [DDD01253913] | 1.193% | 
CCCc1nn(C)c(N)c1-c1ccc2c(c1)OCO2 [DDD01074641] | 1.2104% | 
COc1cccc(C2=NN=CC2=C2NC(CN3CCCC3)=NO2)c1 [DDD01247208] | 1.119% | 
COc1cccc(Cn2nc(C)c3c(NC(=O)C(C)OC)[nH]nc32)c1 (centres unmarked) [DDD01063202] | 1.059% | 
Cc1cc(=O)n(-c2ccc3nnc(C)n3n2)[nH]1 [DDD01038570] | 1.151% | 

SMILES | % viability | % viability (Stg V Gam primary screen: Inhibition % (2uM) (n=2))
CCc1cc(=O)n2nc(C3CCN(C(=O)c4ccncc4)CC3)cc2[nH]1 [DDD01057177] | 1.239% | 
COCC(=O)N1Cc2[nH]c3c(C)c(-c4cccs4)nn3c(=O)c2C1 [DDD01056747] | 0.9901% | 
Cc1[nH]n(C2CCS(=O)(=O)C2)c(=O)c1Cc1cccc(Cl)c1 (centres unmarked) [DDD01026994] | 1.159% | 
Cc1[nH]n(C2CCCC2)c2nc(C(C)(C)CN3CCN(C)CC3)nc1-2 [DDD01248613] | 1.14% | 
COCCCC(=O)N1CC(=O)Nc2cc(Br)ccc21 [DDD01075689] | 1.221% | 
COc1cc2c(cc1-c1nc3c[nH]n(C(C)C)c-3n1)OCO2 [DDD01249461] | 1.226% | 
CCc1c(C)nn2c(=O)cc(C3CCN(C(=O)c4ccccn4)C3)[nH]c12 (centres unmarked) [DDD01056906] | 1.115% | 
COc1cc2c(cc1-c1nc3c[nH]n(C)c-3n1)OCO2 [DDD01248770] | 1.141% | 
COc1ccc(-c2c(C)nn3c(N)c(C#N)nnc23)cc1 [DDD01035158] | 1.096% | 
CCc1c(C)[nH]c2cc(C3CCN(Cc4ccc(F)cc4)C3)nn2c1=O (centres unmarked) [DDD01060568] | 1.103% | 
CN(CCCc1ccccc1)C(=O)CCC1=NC(=C2N=CN=N2)NO1 [DDD01062165] | 0.9845% | 
CCc1c(C)[nH]c2cc(C3CCN(Cc4cccc(F)c4)C3)nn2c1=O (centres unmarked) [DDD01060569] | 1.163% | 
COCCC(=O)N1Cc2[nH]c3c(C)c(-c4cccs4)nn3c(=O)c2C1 [DDD01056578] | 1.121% | 
Cc1[nH]n(C2CCS(=O)(=O)C2)c(=O)c1Cc1ccccc1Cl (centres unmarked) [DDD01026964] | 1.154% | 
O=C(CNC(=O)N1CCc2c([nH]c3ccc(Cl)cc23)C1)N1CCOCC1 [DDD01035668] | 1.056% | 
COc1cc(OC)c(-c2nc3c(C4CC4)[nH]n(C)c-3n2)cc1OC [DDD01244474] | 0.9472% | 
CCc1nn2c(N)c(C#N)nnc2c1-c1ccc(OC)cc1 [DDD01035159] | 1.1% | 
Cn1nc(C2CCC2)c(-c2ccc3c(c2)OCO3)c1N [DDD01074643] | 1.107% | 
Cc1ncc(CN2CCc3[nH]c4cc(C(C)(C)C)nn4c(=O)c3C2)n1C [DDD01058400] | 1.122% | 
COCC(=O)Nc1[nH]nc2c1c(C)nn2Cc1cccc(OC)c1 [DDD01063147] | 1.204% | 
Cc1ccccc1CN(C)C(=O)CCC1=NC(=C2N=CN=N2)NO1 [DDD01062116] | 1.259% | 
CCc1c(C)nn2c(=O)cc(C3CCN(C(=O)C4CC4)C3)[nH]c12 (centres unmarked) [DDD01057056] | 1.097% | 
CCn1[nH]cc2nc(-c3cc(OC)c(OC)cc3OC)nc1-2 [DDD01254934] | 1.131% | 
CCn1[nH]cc2nc(-c3ccc(OC)c(COC)c3)nc1-2 [DDD01253750] | 1.204% | 
CCc1ccc(C(C)NC(=O)CCC2=NC(=C3N=CN=N3)NO2)cc1 (centres unmarked) [DDD01068289] | 1.032% | 
CCc1nc(CN(C)C2CCN(CCn3cc(C#N)cn3)C2)no1 (centres unmarked) [DDD01304196] | 1.045% | 
